We go through 14 compounds from PubChem BioAssay (NCI).

Compounds without any hit were thinned out: in the full panel of roughly 83,000, 20% have a hit.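 Values shown are percent growth following 48 h exposure of cells in 96-well plates to a single concentration of compound; below 10 was considered active.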 Values without a mark were called inactive. Activity calls are given as the source filed them.

Experiment in all cases: NCI-60 one-dose screen, 48 h (100 = growth as untreated, 0 = no growth, -100 = all killed)
What all share (details): 10 µM unless noted

For assay [1], the system named is DU-145 prostate.
For assay [2], the system named is K-562 leukemia.
The subject of assay [3] is MALME-3M melanoma.
Assay [4] relates to MDA-MB-231 breast.
For assay [5], the system named is SF-268 CNS.
Assay [6] has as its system SF-295 CNS.
The test system of assay [7] is SF-539 CNS.
Assay [8] has as its system UACC-257 melanoma.
Assay [9] deals with RXF 393 renal.
Assay [10] relates to M14 melanoma.

On to `CN(C)CCNC(=O)c1ccc(-c2nc3ccc4[nH]ncc4c3c3c2COCC3)cc1`, for which the growth in assay [1] is 4.89% (active); in assay [2] it was 8.14% (active); in assay [3] it was -24% (active); in [4] it was -5.19% (active); in assay [5] it was -16.2% (active); in assay [6], 3.44% (active). The growth is -53% (active) in assay [7] and 22.1% in assay [8].
With `O=C1CCC(N2C(=O)c3ccc(NS(=O)(=O)c4ccccc4OC(F)(F)F)cc3C2=O)C(=O)N1` (stereo not drawn), the growth was 108% in assay [1]; 65.8% in assay [2]; 7.28% (active) in assay [3]; 6.46% (active) in assay [4]; 43.2% in assay [5]; 56.9% in assay [6]. The growth in assay [7] was 79.7%; in [8], 107%.
For `NC(N)=Nc1ccc(Oc2cccc(Nc3ccc(Br)c(C(F)(F)F)c3)c2)cn1`, the growth in assay [1] was -94.5% (active); in assay [2], -30.3% (active); in assay [4] it was -57.6% (active); in assay [9], -10.5% (active); in [5], 7.02% (active); in assay [6] it was -86.8% (active). Moreover, the growth in [7] is -50.3% (active); in [8], -28.5% (active); in assay [10], -62.1% (active).
Regarding `C[C@@H]1C[C@H]2C(=O)O[C@@H](C)C(NC(=O)[C@H](Cc3cc(F)cc(F)c3)NC(=O)Nc3ccc(C4CC4)cc3F)C(=O)N3CCC[C@H]3C(=O)N3CCCC[C@H]3C(=O)N[C@@H](CO)C(=O)N2C1` (stereo partly drawn), the growth in assay [1] was 25.6%; in [2], 18.6%; in [3] it was 36.9%; in assay [4], 33.9%; in assay [5] it was 31.4%; in [6] it was 11.4%. For the same compound, the growth was 35.4% in [7], 11.5% in assay [8] and 27.4% in assay [10].
As for `O=C(Cn1cc[n+](CC(=O)c2ccc(-c3ccccc3)cc2)c1)Nc1cccc2cccnc12`, the growth in [1] was 86.4%; in assay [2], 50.5%; in assay [4] it was 73.1%; in assay [9], 98.3%; in assay [5], 65.5%; in assay [6] it was 102%. Further, the growth in [7] was 79.1%; in [8] it was 34.4%; in assay [10], 85%.
Turning to `C#CCn1cccc1CNc1ccc(OC)cc1`, the growth in assay [1] was -96.6% (active); in [2], -46.9% (active); in assay [4], -53.9% (active); in [9] it was -32.3% (active); in assay [5], -56% (active); in assay [6], -92% (active). The results for the growth in [7], in assay [8] and in assay [10] were -94.4% (active), 23.6% and 7.08% (active), respectively.
`C#C[C@]1(O)CC[C@H]2[C@@H]3CC=C4c5sc(-c6cccc(O)c6)nc5CC[C@]4(C)[C@H]3CC[C@@]21C`: the growth in assay [1] is 2.17% (active); in assay [2], -5.49% (active); in [4] it was -40.8% (active); in [9] it was -68.5% (active); in assay [5] it was -15.4% (active); in assay [6], -64.7% (active). Moreover, the growth is -68.9% (active) in assay [7], -42.6% (active) in [8] and -41.1% (active) in assay [10].
Take `CCCCCc1ccc(S(=O)(=O)Nc2cc(-c3csc(NC(=O)CN4CCN(C)CC4)n3)ccc2OC)cc1`: the growth is 22.1% in [1]; -27.9% (active) in [2]; -84.6% (active) in assay [3]; -38.1% (active) in assay [4]; -24.5% (active) in assay [5]; -68.2% (active) in assay [6]. Further, the growth in assay [7] is -80.8% (active); in assay [8], -49.2% (active).
`NC(N)=Nc1ccc(Oc2cccc(Nc3ccc(Cl)c(C(F)(F)F)c3)c2)cc1`: the growth was 47.8% in [1]; 5.61% (active) in [2]; 6.88% (active) in assay [4]; 50% in [9]; 32.8% in assay [5]; 4.34% (active) in assay [6]. The growth was 80.9% in [7], 27.6% in assay [8] and 41.1% in [10].
Take `O=C(CCn1c[n+](CC(=O)c2ccc(F)cc2)c2ccccc21)Nc1cccc2cccnc12`: the growth was 96.6% in assay [1]; 58.5% in [2]; 57.4% in assay [4]; 92.7% in assay [9]; 78.6% in assay [5]; 99.2% in assay [6]. Further, the growth in assay [7] was 89.6%; in [8], 47.6%; in [10], 79.8%.
Turning to `CCO/C=N/C1=C(C#N)C(c2ccc(Cl)cc2)c2sc3c(C)cccc3c2O1` (stereo not drawn), the growth in assay [1] was 19.2%; in assay [2], 7.31% (active); in assay [4], 24.4%; in assay [9] it was -27.6% (active); in assay [5], 51.1%; in assay [6], -19.3% (active). Further, the growth is -11.5% (active) in [7], 76.2% in assay [8] and 1.8% (active) in assay [10].
On to `CCOC(=O)c1c(Nc2ccccc2)nn2c(-c3ccccc3)ccnc12`, for which the growth in assay [1] was 97.5%; in assay [2], 63.8%; in assay [3], 105%; in assay [4] it was 82.4%; in [5], 113%; in [6], 92.9%. The growth in assay [7] is 92.5%; in assay [8], 112%; in assay [10], 110%.
`Cc1nn(-c2ccccc2)c2ncnc(N/N=C/c3ccccc3)c12`: the growth in [1] is 91.2%; in [2], 78.5%; in assay [4], 109%; in assay [9] it was 91.3%; in assay [5] it was 91.7%; in assay [6], 108%. The figures for the growth in [7], in [8] and in [10] were 103%, 113% and 103%, respectively.
As to `O=C(CN1CCN(c2cc(=O)n(-c3ccccc3)c3ccccc23)CC1)Nc1nc(-c2ccc(Cl)cc2)cs1`, the growth in [1] was 61.6%; in [2], 24.2%; in [4], 74.7%; in assay [9], 67%; in [5], 54.5%; in assay [6] it was 62.6%. The growth in assay [7] was 76.1%; in assay [8], 28%; in assay [10], 55.1%.
